# Inconclusive results are not listed. A call without a number means that no potency is given here. Calls of active or inactive are those of the source. Unless noted, calls come from the whole dose curve; as a rule, active = well fitted curve in the direction sought with a large enough effect in the repeat runs; inconclusive = weak or mixed curves; inactive = no such curve, though single readings can be large; an effect the other way counts as inactive or inconclusive.
# Tests used:
# [1] = qHTS assay to identify small molecule antagonists of the sonic hedgehog signaling (Shh) pathway (AID 1259369; calls by dose curve; note: nearly all actives have a fitted effect of over 45% in size; note: potency is the fitted concentration of half-maximal effect)
# Method in brief: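 Antagonist mode: compound added to 3T3 Gli1-Luc cells followed by conditioned-medium stimulation, 24 h at 37 C, 5% CO2. Inhibition taken as loss of Gli1-driven luciferase luminescence.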
# [2] = biological target: Estrogen receptor beta (Homo sapiens) (UniProt Q92731); experiment: qHTS assay to identify small molecule agonists of the estrogen receptor beta (ER-beta) signaling pathway (AID 1259377; active = well fitted activation curve with a large enough effect in the signal ratio in the repeat runs, not every such curve was filed as active; the % refers to the signal ratio)
# Method in brief: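 A UAS-controlled beta-lactamase reporter in ER-beta-UAS-bla HEK293T cells reports receptor activation. Compounds act for 16 hr at 37C in 2% charcoal-stripped serum, and a FRET substrate is read by fluorescence after 2 hours.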
# [3] = biological target: Estrogen receptor beta (Homo sapiens) (UniProt Q92731); experiment: qHTS assay to identify small molecule antagonists of the estrogen receptor beta (ER-beta) signaling pathway (AID 1259378; active = well fitted inhibition curve with a large enough effect in the signal ratio in the repeat runs, not every such curve was filed as active; the % refers to the signal ratio; note: potency is the fitted concentration of half-maximal effect)
# Method in brief: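 ER-beta-UAS-bla HEK293T cells in 2% charcoal-stripped FBS medium treated with compound plus 1nM final 17-beta-estradiol for 16 hr at 37C. Beta-lactamase reporter read by FRET substrate fluorescence after 2 hours at room temperature.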
# [4] = qHTS assay to identify small molecule agonists of the androgen receptor (AR) signaling pathway in the presence of an antagonist - cell viability counter screen (AID 1259379); note: nearly all actives have a fitted effect of over 25% in size; note: potency is the fitted concentration of half-maximal effect
# Method in brief: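 Cytotoxicity counter-screen run in the same wells as the nilutamide-challenged (3.0 µM final) AR agonist assay in MDA-kb2 cells. Compounds tested at 15 concentrations for 16 h, 37 °C without CO2; CellTiter-Fluor fluorescence read.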
# [5] = qHTS assay to identify small molecule agonists of the estrogen receptor beta (ER-beta) signaling pathway - cell viability counter screen (AID 1259380); note: nearly all actives have a fitted effect of over 30% in size; note: potency is the fitted concentration of half-maximal effect
# Method in brief: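 Cell viability counter screen: CellTiter-Glo luminescence (30 min, room temperature) measured in the same wells as the beta-lactamase readout, after 16 hr compound exposure at 37C of ER-beta-bla HEK293T cells in 2% charcoal-stripped FBS medium.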
# [6] = biological target: Androgen receptor (Homo sapiens) (UniProt P10275); experiment: qHTS assay to identify small molecule agonists of the androgen receptor (AR) signaling pathway in the presence of an antagonist (AID 1259381; calls by dose curve; note: nearly all actives have a fitted effect of over 15% in size)
# Method in brief: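 Agonist-mode confirmation run against 3.0 uM final nilutamide: compounds titrated at 15 concentrations onto MDA-kb2 MMTV-luciferase reporter cells. Luminescence measured with ONE-Glo following 16 hr incubation, 37C, 0% CO2.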
# [7] = qHTS assay to identify small molecule antagonists of the estrogen receptor beta (ER-beta) signaling pathway - cell viability counter screen (AID 1259382); note: series mostly up to about 92 µM; nearly all actives have a fitted effect of over 55% in size
# Method in brief: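 Cytotoxicity was measured in the same wells by CellTiter-Glo luminescence after 30 min at room temperature. Cells were ER-beta-bla HEK293T in charcoal-stripped serum, given compound together with 1 nM E2 and incubated 16 h at 37C.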
# [8] = biological target: Estrogen receptor (Homo sapiens) (UniProt P03372); experiment: qHTS assay to identify small molecule agonists of the estrogen receptor alpha (ER-alpha) signaling pathway in the presence of an antagonist (AID 1259383; calls by dose curve; note: top concentration of the series differs between compounds; nearly all actives have a fitted effect of over 15% in size)
# Method in brief: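 Agonist-mode confirmation run in the presence of 10.0nM (final) ICI-182,780 antagonist. The reporter was ERE-driven luciferase in VM7Luc4E2 cells, grown in charcoal-stripped serum. Cells were exposed to 15-concentration compound series for 22hr, then ONE-Glo luminescence was read.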
# [9] = qHTS assay to identify small molecule agonists or antagonists of the thyroid stimulating hormone receptor (TSHR) signaling pathway - wild type cell line counter screen (AID 1259384; calls by dose curve)
# Method in brief: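 Wild-type Hek293 cells, 800/well, 18 h at 37C, then compound with Ro20-1724 for 30 min RT. cAMP by HTRF (cAMP-d2/anti-cAMP cryptate), 1 h RT, fluorescence read. 15 concentrations, triplicates.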
# [10] = biological target: Thyrotropin receptor (Homo sapiens) (UniProt P16473); experiment: qHTS assay to identify small molecule antagonists of the thyroid stimulating hormone receptor (TSHR) signaling pathway (AID 1259385; calls by dose curve; note: nearly all actives have a fitted effect of over 20% in size)
# Method in brief: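 TSHR-HEK293 cells (800/well) plated 18 h, then compounds with Ro20-1724 and TSH at 1.5 ng/mL final, 30 min at room temperature. cAMP quantified by HTRF (cAMP-d2/anti-cAMP-cryptate, 1 h); 15 concentrations in triplicate.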
# [11] = qHTS assay to identify small molecule agonists of the estrogen receptor alpha (ER-alpha) signaling pathway in the presence of an antagonist - cell viability counter screen (AID 1259386); note: nearly all actives have a fitted effect of over 30% in size; note: potency is the fitted concentration of half-maximal effect
# Method in brief: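 Compounds tested at 15 concentrations for 22 h at 37C alongside 10.0nM (final) ICI-182,780 antagonist, in VM7Luc4E2 cells grown in phenol red-free, charcoal-stripped medium. Viability read by CellTiter-Fluor fluorescence after 1 h reagent incubation.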
# [12] = biological target: Progesterone receptor (Homo sapiens) (UniProt P06401); experiment: qHTS assay to identify small molecule agonists of the progesterone receptor (PR) signaling pathway (AID 1346784; calls by dose curve; note: nearly all actives have a fitted effect of over 30% in size)
# Method in brief: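 Agonist mode, quantitative HTS format in a HEK 293T line expressing a UAS-controlled beta-lactamase reporter; 16 hr compound exposure at 37C in 2% charcoal-stripped FBS, then LiveBLAzer B/G FRET fluorescence.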
# [13] = biological target: Progesterone receptor (Homo sapiens) (UniProt P06401); experiment: qHTS assay to identify small molecule antagonists of the progesterone receptor (PR) signaling pathway (AID 1346795; active = well fitted inhibition curve with a large enough effect in the signal ratio in the repeat runs, not every such curve was filed as active; the % refers to the signal ratio)
# Method in brief: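 HEK293T PR-UAS-bla reporter cells in charcoal-stripped serum (2%) received compound after a 6 hr settling period, followed by R5020 agonist at 1 nM final; 16 hr incubation preceded the FRET substrate step and fluorescence measurement.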
# [14] = qHTS assay to identify small molecule antagonists of the progesterone receptor (PR) signaling pathway - cell viability counter screen (AID 1346798); note: series mostly up to about 92 µM; nearly all actives have a fitted effect of over 50% in size
# Method in brief: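 Same-well multiplex: after 16 hr at 37C with compound and R5020 stimulation, HEK293T cells carrying a UAS-bla reporter received LiveBLAzer substrate (2 hr RT), then CellTiter-Glo (30 min RT) for luminescent viability.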
# [15] = qHTS assay to identify small molecule agonists of the progesterone receptor (PR) signaling pathway - cell viability counter screen (AID 1346799; calls by dose curve; note: nearly all actives have a fitted effect of over 45% in size)
# Method in brief: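 Counter screen for cytotoxicity: compound-treated PR-UAS-bla HEK293T cells (16 hr, 37C, 5% CO2) were assayed with CellTiter-Glo, luminescence measured after 30 min at room temperature.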
# [16] = qHTS assay to identify small molecule antagonists of the TGF-beta/Smad signaling pathway - cell viability counter screen (AID 1346824); note: nearly all actives have a fitted effect of over 50% in size
# Method in brief: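 SBE-bla HEK 293T cells, incubated overnight, then compound plus 0.25 ng/mL TGF-beta1 (stock added) for 5 hr at 37 C. Viability was read in the same wells by CellTiter-Glo luminescence after 30 min at room temperature.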
# [17] = qHTS assay to identify small molecule agonists of the TGF-beta/Smad signaling pathway - cell viability counter screen (AID 1346829); note: top concentration of the series differs between compounds; nearly all actives have a fitted effect of over 45% in size
# Method in brief: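 In parallel with the Smad reporter read, viability of HEK 293T cells stably carrying SBE-bla is quantified by ATP luminescence following 5 hr compound treatment.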
# [18] = qHTS assay to identify small molecule agonists of the TGF-beta/Smad signaling pathway (AID 1346859; active = well fitted activation curve with a large enough effect in the signal ratio in the repeat runs, not every such curve was filed as active; the % refers to the signal ratio; note: series mostly up to about 77 µM)
# Method in brief: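 Smad-responsive beta-lactamase reporter cells (HEK 293T) received compounds from DMSO stocks after overnight attachment, were incubated 5 hr, then treated 2 hr with FRET substrate before dual-emission fluorescence measurement (405 nm excitation).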
# [19] = biological target: Thyrotropin-releasing hormone receptor (Homo sapiens) (UniProt P34981); experiment: qHTS assay to identify small molecule antagonists of the thyrotropin-releasing hormone receptor (TRHR) signaling pathway (AID 1346877; active = well fitted inhibition curve with a large enough effect in the repeat runs, not every such curve was filed as active; note: series mostly up to about 51 µM)
# Method in brief: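 Antagonist mode: after a 5 min room-temperature compound exposure, cells were stimulated with 1 nM (final) TRH. Dye-loaded TRHR-HEK293 cells were used, and calcium-dependent fluorescence was followed for 3 min, with 15-point titrations run in triplicate.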
# [20] = biological target: Thyrotropin-releasing hormone receptor (Homo sapiens) (UniProt P34981); experiment: qHTS assay to identify small molecule agonists of the thyrotropin-releasing hormone receptor (TRHR) signaling pathway (AID 1346891; calls by dose curve;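 note: HEK293 cells expressing TRHR with calcium dye readout; series mostly up to about 58 µM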)
# Method in brief: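 Agonist-mode calcium mobilisation screen: TRHR-transfected HEK293 cells cultured overnight (18 h), dye-loaded for 2 h at 37 °C, exposed to compounds, and monitored by fluorescence for 3 min.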
# Chain of Estrogen receptor beta (Homo sapiens) (Q92731 whole entry, looked up): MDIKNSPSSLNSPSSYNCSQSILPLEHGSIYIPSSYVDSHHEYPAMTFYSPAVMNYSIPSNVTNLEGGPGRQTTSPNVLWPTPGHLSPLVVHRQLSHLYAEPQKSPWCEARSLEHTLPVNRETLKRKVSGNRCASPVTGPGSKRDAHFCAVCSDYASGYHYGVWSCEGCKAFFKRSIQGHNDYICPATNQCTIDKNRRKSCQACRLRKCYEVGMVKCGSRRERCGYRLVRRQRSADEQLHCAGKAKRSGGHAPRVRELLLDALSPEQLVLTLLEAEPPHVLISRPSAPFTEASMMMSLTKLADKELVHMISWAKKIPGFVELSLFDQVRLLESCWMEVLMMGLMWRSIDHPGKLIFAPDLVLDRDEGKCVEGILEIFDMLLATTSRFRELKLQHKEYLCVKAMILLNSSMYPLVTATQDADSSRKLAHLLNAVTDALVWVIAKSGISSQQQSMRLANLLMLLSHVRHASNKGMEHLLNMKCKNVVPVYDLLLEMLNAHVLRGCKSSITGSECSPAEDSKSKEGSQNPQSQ
# Chain of Androgen receptor (Homo sapiens) (P10275 whole entry, looked up): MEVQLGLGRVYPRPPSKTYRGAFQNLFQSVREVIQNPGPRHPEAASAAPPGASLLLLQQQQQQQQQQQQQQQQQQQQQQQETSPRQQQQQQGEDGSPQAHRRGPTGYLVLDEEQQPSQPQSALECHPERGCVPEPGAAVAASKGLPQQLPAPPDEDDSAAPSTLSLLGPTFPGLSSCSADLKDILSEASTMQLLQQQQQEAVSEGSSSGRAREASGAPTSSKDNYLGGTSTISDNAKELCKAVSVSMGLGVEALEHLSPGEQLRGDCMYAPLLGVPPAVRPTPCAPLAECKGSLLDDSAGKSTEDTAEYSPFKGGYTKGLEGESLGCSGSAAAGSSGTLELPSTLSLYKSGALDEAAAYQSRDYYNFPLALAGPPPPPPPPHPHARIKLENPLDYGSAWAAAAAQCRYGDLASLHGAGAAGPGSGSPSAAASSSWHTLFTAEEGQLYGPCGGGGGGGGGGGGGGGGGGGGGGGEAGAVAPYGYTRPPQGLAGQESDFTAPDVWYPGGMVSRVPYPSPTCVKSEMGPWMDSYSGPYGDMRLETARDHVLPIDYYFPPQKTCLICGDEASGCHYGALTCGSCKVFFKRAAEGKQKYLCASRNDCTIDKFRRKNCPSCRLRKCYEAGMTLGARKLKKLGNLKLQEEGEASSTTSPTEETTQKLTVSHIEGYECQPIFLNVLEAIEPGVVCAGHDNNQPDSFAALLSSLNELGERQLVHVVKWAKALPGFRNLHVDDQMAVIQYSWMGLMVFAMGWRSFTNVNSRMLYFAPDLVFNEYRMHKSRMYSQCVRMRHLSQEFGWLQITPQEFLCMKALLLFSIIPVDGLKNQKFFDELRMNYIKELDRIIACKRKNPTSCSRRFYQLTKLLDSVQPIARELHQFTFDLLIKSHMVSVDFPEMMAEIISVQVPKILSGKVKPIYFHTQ
# Chain of Progesterone receptor (Homo sapiens) (P06401 whole entry, looked up): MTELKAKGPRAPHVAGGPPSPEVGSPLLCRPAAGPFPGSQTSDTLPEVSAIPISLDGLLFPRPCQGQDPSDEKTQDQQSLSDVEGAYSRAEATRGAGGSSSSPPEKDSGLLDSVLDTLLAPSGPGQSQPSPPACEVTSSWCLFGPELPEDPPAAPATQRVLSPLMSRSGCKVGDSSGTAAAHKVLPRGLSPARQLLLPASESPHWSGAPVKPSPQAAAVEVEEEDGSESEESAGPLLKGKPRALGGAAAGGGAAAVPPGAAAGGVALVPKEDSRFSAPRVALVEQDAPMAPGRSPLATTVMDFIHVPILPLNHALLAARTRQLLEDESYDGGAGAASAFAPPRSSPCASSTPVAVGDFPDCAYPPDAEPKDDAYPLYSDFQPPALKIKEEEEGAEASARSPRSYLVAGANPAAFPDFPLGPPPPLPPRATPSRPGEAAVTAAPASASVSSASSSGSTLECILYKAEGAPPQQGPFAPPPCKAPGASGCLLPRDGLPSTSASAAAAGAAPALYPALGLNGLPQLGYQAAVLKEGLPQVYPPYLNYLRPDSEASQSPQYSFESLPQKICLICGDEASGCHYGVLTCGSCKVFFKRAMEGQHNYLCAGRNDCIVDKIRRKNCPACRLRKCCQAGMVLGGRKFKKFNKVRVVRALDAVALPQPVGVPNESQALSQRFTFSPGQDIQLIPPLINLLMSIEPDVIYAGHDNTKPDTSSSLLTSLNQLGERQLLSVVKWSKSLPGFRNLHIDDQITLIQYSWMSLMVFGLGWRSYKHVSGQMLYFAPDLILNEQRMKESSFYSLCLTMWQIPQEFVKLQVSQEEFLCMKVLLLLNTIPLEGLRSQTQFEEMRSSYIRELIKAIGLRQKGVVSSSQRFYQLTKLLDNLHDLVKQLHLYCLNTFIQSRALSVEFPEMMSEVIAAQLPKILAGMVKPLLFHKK
# Chain of Thyrotropin receptor (Homo sapiens) (P16473 whole entry, looked up): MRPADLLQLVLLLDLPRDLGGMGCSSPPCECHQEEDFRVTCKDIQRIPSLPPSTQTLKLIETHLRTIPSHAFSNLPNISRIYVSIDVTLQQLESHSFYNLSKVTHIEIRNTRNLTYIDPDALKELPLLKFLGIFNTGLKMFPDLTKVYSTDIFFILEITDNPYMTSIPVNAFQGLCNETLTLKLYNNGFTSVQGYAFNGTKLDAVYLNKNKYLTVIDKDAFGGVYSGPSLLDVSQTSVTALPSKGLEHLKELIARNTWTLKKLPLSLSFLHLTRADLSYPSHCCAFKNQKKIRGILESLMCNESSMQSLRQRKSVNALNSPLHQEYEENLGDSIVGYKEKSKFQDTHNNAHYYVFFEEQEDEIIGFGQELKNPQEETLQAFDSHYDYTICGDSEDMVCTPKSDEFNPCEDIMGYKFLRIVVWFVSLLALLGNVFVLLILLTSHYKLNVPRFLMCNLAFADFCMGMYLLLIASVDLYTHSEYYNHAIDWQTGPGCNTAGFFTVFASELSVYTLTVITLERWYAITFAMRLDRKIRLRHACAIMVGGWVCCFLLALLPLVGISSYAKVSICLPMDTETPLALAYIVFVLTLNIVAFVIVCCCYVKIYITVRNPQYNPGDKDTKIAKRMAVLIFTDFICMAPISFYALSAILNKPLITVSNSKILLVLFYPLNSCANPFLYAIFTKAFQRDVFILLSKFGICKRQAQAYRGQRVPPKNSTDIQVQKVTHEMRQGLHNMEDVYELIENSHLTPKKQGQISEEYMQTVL
# Chain of Thyrotropin-releasing hormone receptor (Homo sapiens) (P34981 whole entry, looked up): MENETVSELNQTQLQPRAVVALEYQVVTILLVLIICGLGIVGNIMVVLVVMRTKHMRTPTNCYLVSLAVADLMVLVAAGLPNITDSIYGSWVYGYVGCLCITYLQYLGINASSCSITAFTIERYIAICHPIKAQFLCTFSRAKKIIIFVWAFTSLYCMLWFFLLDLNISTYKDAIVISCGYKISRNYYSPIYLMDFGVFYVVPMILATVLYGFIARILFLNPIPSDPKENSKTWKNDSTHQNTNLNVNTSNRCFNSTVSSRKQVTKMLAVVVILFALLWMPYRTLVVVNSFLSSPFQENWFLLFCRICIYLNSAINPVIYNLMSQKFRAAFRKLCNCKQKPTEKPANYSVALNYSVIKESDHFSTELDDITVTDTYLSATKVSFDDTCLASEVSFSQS
# Chain of Estrogen receptor (Homo sapiens) (P03372 whole entry, looked up): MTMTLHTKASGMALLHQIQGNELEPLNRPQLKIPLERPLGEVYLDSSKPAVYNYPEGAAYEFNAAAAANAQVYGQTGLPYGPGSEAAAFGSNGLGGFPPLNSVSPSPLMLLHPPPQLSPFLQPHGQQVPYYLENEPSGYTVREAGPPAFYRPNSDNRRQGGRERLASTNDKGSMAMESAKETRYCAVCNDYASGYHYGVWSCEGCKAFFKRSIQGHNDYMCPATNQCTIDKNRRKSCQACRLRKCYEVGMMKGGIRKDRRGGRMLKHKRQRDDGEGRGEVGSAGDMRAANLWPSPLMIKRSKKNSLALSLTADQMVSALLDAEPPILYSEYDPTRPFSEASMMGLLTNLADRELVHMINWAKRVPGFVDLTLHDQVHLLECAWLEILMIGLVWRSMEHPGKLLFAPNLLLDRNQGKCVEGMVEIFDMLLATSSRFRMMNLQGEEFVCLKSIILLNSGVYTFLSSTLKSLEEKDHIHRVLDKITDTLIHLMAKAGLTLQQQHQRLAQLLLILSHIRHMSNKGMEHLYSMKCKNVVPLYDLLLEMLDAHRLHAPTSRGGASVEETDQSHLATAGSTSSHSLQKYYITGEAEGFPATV
SMILES,Potency [1],Potency [2],Potency [3],Potency [4],Potency [5],Potency [6],Potency [7],Potency [8],Potency [9],Potency [10],Potency [11],Potency [12],Potency [13],Potency [14],Potency [15],Potency [16],Potency [17],outcome [18],Potency [19],Potency [20]
CCOC(=O)Cc1ccccc1,inactive,inactive,inactive,inactive,inactive,inactive,inactive,inactive,inactive,inactive,inactive,inactive,inactive,inactive,inactive,inactive,inactive,inactive,inactive,inactive
Nc1nc(N)nc(Cl)n1,inactive,inactive,inactive,inactive,inactive,–,inactive,–,inactive,inactive,–,inactive,inactive,inactive,inactive,inactive,inactive,inactive,–,inactive
CN(C)c1ccc(N)cc1,13.4 µM (active),inactive,23.7 µM (active),59.6 µM (active),11.9 µM (active),inactive,–,inactive,–,–,53.2 µM (active),–,–,inactive,–,inactive,–,–,–,inactive
O=C(NC(=O)c1ccccc1Cl)Nc1ccc(OC(F)(F)F)cc1,inactive,inactive,inactive,inactive,inactive,inactive,inactive,–,inactive,inactive,inactive,inactive,–,–,–,inactive,inactive,inactive,–,–
CCCCc1ccccc1,inactive,inactive,inactive,inactive,inactive,–,inactive,–,inactive,inactive,inactive,inactive,inactive,inactive,inactive,inactive,inactive,inactive,–,–
C#CC1(O)CCCCC1,inactive,inactive,inactive,inactive,inactive,–,inactive,–,inactive,inactive,–,inactive,inactive,inactive,inactive,inactive,inactive,–,–,inactive
CSSC,15.5 µM (active),inactive,inactive,inactive,inactive,–,inactive,–,inactive,inactive,inactive,inactive,–,–,–,inactive,inactive,inactive,inactive,–
COC(=O)c1ccccc1S(=O)(=O)NC(=O)Nc1nc(C)nc(OC)n1,inactive,inactive,inactive,inactive,inactive,–,inactive,–,inactive,inactive,–,inactive,inactive,inactive,–,inactive,inactive,inactive,–,inactive
